In the library only some 1.2% were active in any assay of this set; here they are far more common.
PKM2 act: PKM2 (human) enzyme activation. P14618. purified PKM2, Kinase-Glo ATP luminescence, activation; response scale: 0% is enzyme alone, no compound. Potency, µM (highest dose often 57.5 µM), most hits filed as activators. 0.34% of 260,000 active. AID 1631; further: nearly all actives have a fitted effect of over 55% in size
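Purified hPK-M2 (>95%) run at intermediate activity with 0.1 mM ADP and 0.5 mM PEP in 50 mM imidazole pH 7.2, KCl, MgCl2; 1 h room temperature. ATP formed read by Kinase-Glo luminescence; normalized to uninhibited and no-enzyme controls.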
aGal spleen mod: inhibits or activates alpha-galactosidase in human spleen homogenate; P06280; human spleen homogenate, 4MU-alpha-Gal fluorescence, 40 min; Potency, µM (titrated, usually from 80 µM), most hits filed as inhibitors; 0.008% of 240,000 active; AID 2107
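Human spleen homogenate (1 ug) as enzyme source, 4-methylumbelliferyl-alpha-D-galactopyranoside 1 mM final, citrate/phosphate pH 5.0 with 0.01% Tween-20. Compounds 40 min at 37C, NaOH/glycine stop; fluorescence Ex 365/Em 440, Hill-fit AC50.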
HTT ATP protect: protects HTT-Q103 PC12 cells, measured by ATP. 0.14% of 230,000 active. Potency, µM (top dose mostly 56.4 µM), actives largely listed as activators. AID 1471. PC12 HTT-Q103 induced, cytoprotection, ATP luminescence, 40 h; further: nearly all actives have a fitted effect of over 45% in size
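Quantitative HTS on tebufenozide-induced (100 nM) PC12 cells expressing HTTQ103 exon 1–GFP; compounds tested as a concentration series; survival measured via cellular ATP.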
GLA inh pH 4.5: inhibitors of human alpha-galactosidase A at pH 4.5 | P06280 | purified enzyme, 4-MU-alpha-Gal fluorescence, pH 4.5 | activity change, negative = inhibition, % at 105 µM | 230,000 tested, under 10 active
Target sequence (P06280 whole entry, looked up): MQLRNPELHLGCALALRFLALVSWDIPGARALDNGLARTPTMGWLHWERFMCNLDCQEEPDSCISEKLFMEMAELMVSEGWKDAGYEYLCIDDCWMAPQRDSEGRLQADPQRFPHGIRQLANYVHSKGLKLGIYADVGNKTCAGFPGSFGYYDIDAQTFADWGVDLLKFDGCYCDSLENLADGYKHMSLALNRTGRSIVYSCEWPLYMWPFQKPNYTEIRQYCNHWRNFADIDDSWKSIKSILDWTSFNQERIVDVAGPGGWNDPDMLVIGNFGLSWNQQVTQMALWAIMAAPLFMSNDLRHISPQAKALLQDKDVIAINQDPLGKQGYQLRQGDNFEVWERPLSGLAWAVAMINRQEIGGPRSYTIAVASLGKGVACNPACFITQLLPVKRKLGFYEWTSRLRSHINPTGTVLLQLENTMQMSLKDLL
HTT aggregate: mutant huntingtin aggregation inhibition | PC12 HttQ103-GFP aggregates, Acumen cytometry, 40 h | Potency, µM (doses to about 46.1 µM), usual class: inhibitors | 1.1% of 220,000 active | AID 1688; further: nearly all actives have a fitted effect of over 60% in size
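Steps: seed 1500 PC12 HTTQ103-GFP cells/well; add tebufenozide, 100 nM final; add compound titration; add ATPLite reagent; quantify GFP aggregates by laser scanning cytometry.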
Each line names hits and unclear results; the compound was inactive in the other large screens. The call rests on the fitted dose curve; in most records, active means well fitted curve in the direction sought with a large enough effect; inconclusive means small, poorly fitted or top-dose-only effect, or another doubt; inactive means no such curve, though single readings can be large; an effect the other way counts as inactive or inconclusive.

CC(C)OC(=O)[C@@H]1CC[C@H](C)[C@@H](CCCC=O)O1	none (no result: PKM2 act, HTT ATP protect, HTT aggregate)
COc1cc2c3cc1Oc1c(OC)c(OC)cc4c1[C@@H](Cc1ccc(O)c(c1)Oc1ccc(cc1)C[C@@H]3N(C)CC2)CN(C)C4	none (no result: PKM2 act, aGal spleen mod, GLA inh pH 4.5, HTT aggregate)
O=C(COC(=O)CCSc1ccc(Cl)cc1)Nc1ccc(F)cc1	none
Cc1ccc(S(=O)(=O)N2CCCN(S(=O)(=O)c3ccc(C)c(C)c3)CC2)cc1C	PKM2 act 2.24µM
C(CCc1nnc2c(n1)CCCC2)Cc1nnc2c(n1)CCCC2	none (no result: PKM2 act, aGal spleen mod, GLA inh pH 4.5, HTT aggregate)
Cc1nn(C)c(N)c1[N+](=O)[O-]	PKM2 act inconclusive
CC(=O)OC[C@@H]1O[C@H](C/C=N\O[C@@H](C)c2cc(-c3c(C)cc(C)cc3C)no2)C=C[C@@H]1OC(C)=O	none (no result: PKM2 act, GLA inh pH 4.5, HTT aggregate)
C=CCn1c(SCC(=O)N2CCCC2)nc2scc(-c3cccs3)c2c1=O	none
CC(C)c1nc(SCC(=O)Nc2ccc([N+](=O)[O-])cc2Br)n[nH]1	PKM2 act inconclusive
O=C(Nc1ccc(S(=O)(=O)N2CCCCC2)cc1)c1ccncc1	none
Cc1ccc(NS(=O)(=O)c2ccc3c(c2)oc(=O)n3C)cc1F	PKM2 act 4.5µM
Cc1nnc(-c2ccccc2)c(=O)n1/N=C/c1c(O)ccc2ccccc12	HTT aggregate 3.16µM
C[C@H]1Cc2c(-c3ccccc3)nc3c(c2CO1)CN(S(=O)(=O)c1ccc(C#N)cc1)CC3	none (no result: HTT aggregate)
c1cc2[nH]snc2c2nc(C3CC3)nc12	HTT aggregate 11µM
N[C@@]1(C(=O)O)CCC[C@@H]1C(=O)O	none (no result: PKM2 act, aGal spleen mod, GLA inh pH 4.5, HTT aggregate)
CCn1c(=O)c(C(=O)Nc2ccccc2)c(O)c2ccccc21	none (no result: aGal spleen mod, HTT ATP protect, GLA inh pH 4.5, HTT aggregate)
Cc1ccc(N(C(=O)CCl)C(C(=O)NC2CCCCC2)c2cccnc2)cc1C (configuration not stated)	HTT aggregate 3.5µM
CCOC(=O)/C=C/S(=O)(=O)c1ccc(NC(C)=O)cc1	HTT aggregate 4µM
CCCn1c(NCc2cc(OC)ccc2OC)nc2ccccc21	HTT aggregate 20µM
CCOC(=O)c1c(NC(=O)c2ccncc2)sc(C)c1C	none
COc1cccc([C@@H]2Oc3ccc(OC)cc3/C(=N/O[C@@H](C)CN3CCCCc4nc(C)c(C)cc43)[C@@H]2O)c1	none (no result: PKM2 act, GLA inh pH 4.5, HTT aggregate)
OC(COCc1ccc(Cl)cc1)CN1CCN(CC(O)COCc2ccc(Cl)cc2)CC1 (configuration not stated)	HTT aggregate 4µM
Cc1noc(C)c1C(=O)N1CCC[C@@]2(CCN(C(c3ccccc3)c3ccccc3)C2)C1	none (no result: PKM2 act, GLA inh pH 4.5, HTT aggregate)
COc1ccc(S(=O)(=O)Nc2cccc(SC)c2)cc1OC	HTT aggregate 0.71µM
C/C=C\C=C/C(=O)Nc1cccc(C2=NOC3(C2)C[C@@H](C(N)=O)N(C(=O)COc2ccc(Cl)cc2)C3)c1 (some centres not stated)	PKM2 act 16µM
C=CCn1c2ccccc2c2nnc(SCC(=O)Nc3c(C)n(C)n(-c4ccccc4)c3=O)nc21	none
CCCCCN(CCCCC)C(=O)[C@H](CCC(=O)O)NC(=O)[C@H](Cc1ccc(OP(=O)(O)O)cc1)NC(C)=O	none (no result: PKM2 act, HTT ATP protect, GLA inh pH 4.5, HTT aggregate)
CN(C)S(=O)(=O)c1ccc2c(c1)nc(CCC(=O)NCc1ccc(Cl)cc1)n2C	HTT ATP protect 0.631µM, HTT aggregate inconclusive
COc1ccc(Cl)cc1NC(=S)NN1CCOCC1	none
CC1CCN(S(=O)(=O)c2cccc(C(=O)N(Cc3ccccc3)c3ccccn3)c2)CC1	HTT aggregate 11µM
O=C(CSc1nccc(=O)[nH]1)N1N=C2/C(=C/c3ccco3)CCCC2C1c1ccco1 (configuration not stated)	PKM2 act inconclusive
COCCNS(=O)(=O)c1ccc2c(c1)Cc1cc(S(=O)(=O)NCCOC)ccc1-2	none (no result: aGal spleen mod, HTT ATP protect, GLA inh pH 4.5, HTT aggregate)
Cn1c(=O)oc2cc(S(=O)(=O)Nc3ccccc3O)ccc21	PKM2 act 14µM (no result: aGal spleen mod, HTT ATP protect, GLA inh pH 4.5, HTT aggregate)
CCOC(=O)c1ccc(-c2c(C(=O)OCC)oc3cc(O)c(CC)cc3c2=O)o1	HTT aggregate 5.6µM
O=C(Cc1ccc2c(c1)OCCO2)N1CCN(S(=O)(=O)c2ccccc2C(F)(F)F)CC1	PKM2 act inconclusive
CC(=O)NN1C(=O)c2ccccc2NC1c1ccc([N+](=O)[O-])o1 (configuration not stated)	HTT aggregate inconclusive
COCCN1C(=O)N[C@@H](c2cccc(C(F)(F)F)c2)C(C(C)=O)=C1C	none (no result: PKM2 act, HTT aggregate)
COc1ccc(OC)c(NC(=S)NN2CCOCC2)c1	HTT aggregate 11µM
Cn1c(=O)c2cc(S(=O)(=O)NC(C(=O)Nc3cccc(F)c3)c3ccccc3)ccc2n(C)c1=O (configuration not stated)	none
Oc1c(C(Nc2ccccn2)c2ccccn2)ccc2cccnc12 (configuration not stated)	HTT aggregate 2.82µM
COC(=O)c1ccc(C2C(C#N)=C(N)Oc3cc(C)n(C)c(=O)c32)cc1 (configuration not stated)	none
N/C(=N\N=C\c1ccc2c(c1)OCO2)SC1CC(=O)N(c2ccc(C(=O)O)cc2)C1=O (configuration not stated)	PKM2 act 35.5µM
C/C=C\C=C\C(=O)N1CC2(CC(c3cccc(NC(=O)CC)c3)=NO2)C[C@H]1C(N)=O (some centres not stated)	PKM2 act 7.9µM
N#CC1=C(N)Oc2cc(O)ccc2C1c1cccnc1 (configuration not stated)	none (no result: HTT ATP protect)
CC(=O)NC(c1ccco1)c1ccc2cccnc2c1O (configuration not stated)	HTT aggregate 3.55µM
C=CCn1c(SCC(=O)N2CCOCC2)nc2scc(-c3ccco3)c2c1=O	PKM2 act 14µM
Cc1onc(-c2ccccc2)c1CNS(=O)(=O)c1ccccc1	none
O=C(Nc1ccc(-c2cn3ccccc3n2)cc1)c1ccc(Cl)cc1	HTT aggregate 2.8µM
O=c1[nH]c(CN2CCN(c3ccccc3)CC2)nc2scc(-c3ccccc3)c12	none (no result: HTT ATP protect)
Cc1nn(-c2ccccc2)c(Cl)c1C(=O)OC(C)C(=O)NC(=O)NC1CCCCC1 (configuration not stated)	HTT aggregate 11µM
CCOC(=O)c1oc2cc(O)c(CC)cc2c(=O)c1-c1cscn1	none
COc1cc2ncnc(NCc3ccccc3)c2cc1OC	HTT aggregate inconclusive
C=C1C(=O)O[C@@H]2[C@@H]1CC/C(C)=C\CC[C@@]1(C)O[C@H]21	HTT ATP protect inconclusive, HTT aggregate 14µM (no result: PKM2 act)
Nc1nc(-c2ccccc2)c(-c2ccc([N+](=O)[O-])cc2)s1	PKM2 act 20µM, HTT aggregate inconclusive
